The values that follow come from PubChem BioAssay.

Several values for one entry are separate records, joined by “and”; a condition that tells them apart may be missing. Equal values may be shown once. Records with an inconclusive call do not appear. Activity calls are given as the source filed them. Unless noted, no cut-off is given here; in the data, nearly all actives have AC50 up to about 30 µM.

Assay [1] is described as follows: P. berghei load reduction in hepatocytes – cell-based, HepG2, luciferase luminescence, HepG2 viability, primary screen (AID 624349; in the data active = parasite load remaining mostly below about 12%, no sharp cut-off; inactive = mostly above about 10%;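 note: 100% = mean of DMSO negative control wells on the same plate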). Particulars: P. berghei liver stage in HepG2, luciferase luminescence, concentration not given here; parasite load remaining: stronger effect = lower value; viability: measured here: HepG2 viability without parasites.
Assay [2] in a line: Wnt pathway potentiators raising nuclear beta-catenin – imaging, WNT3A-conditioned medium, mouse C2C12, NPC library, primary screen (AID 1117326; in the data active = nuclear beta-catenin stimulation mostly above about 4.2%, no sharp cut-off; inactive = mostly below about 10%; note: reference of the scale not given here). The note with it: stronger effect = higher value.
A short description of assay [3]: stimulators of insulin release from INS-1E, primary screen, cell-based, 5 mM glucose, NPC library (AID 1117329;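 active = compound raises insulin release from rat beta cells at 5 mM glucose, no numeric limit stated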; note: reference of the scale not given here). The note with it: rat INS-1E insulin secretion, at 10 µM, stronger effect = higher value.
Assay [4] is described as follows: growth inhibition of GSK3B-pretreated HCT116 cells – cell-based, CellTiter-Glo, 0.2 to 20 µM (AID 1117336;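 active = compounds lowering colon cancer cell viability after pretreatment blocking the GSK3B kinase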). The note with it: HCT116 viability after GSK3B inhibitor, at 20 µM, stronger effect = higher value.
Assay [5] is described as follows: inhibition of endothelial tube formation, primary screen, imaging, VEGF stimulated, CD31 staining, tube area, NPC library (AID 1117340;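 active = compound that reduces growth-factor-driven endothelial tube area in a mixed cell culture, no cutoff stated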). Particulars: VEGF-stimulated ADSC/ECFC co-culture, at 10 µM, stronger effect = higher value.
Assay [6] in a line: GLP1 release stimulators, primary, NCI-H716, NPC library (AID 1117341;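 active = compound raises GLP1 secretion from the human gut endocrine cells, with no numeric limit stated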; note: reference of the scale not given here). The note with it: NCI-H716 cells, at 10 µM, stronger effect = higher value.
The nature of assay [7]: HCT116 colon cancer cell growth inhibition, primary screen, CellTiter-Glo luminescence, NPC library (AID 1117342;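 active = compounds that lower survival of HCT116 colon cancer cells in the luminescence readout, no numeric limit stated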). The note with it: at 20 µM (top of the series).
Assay [8] can be described thus: reduced SW480 viability measured with CellTiter-Glo, NPC library, primary (AID 1117343;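 active = compounds that lower viability of the colon cancer cells in the luminescence readout, with no numeric limit stated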). Particulars: CellTiter-Glo luminescence; at 20 µM (top of the series) unless noted.
A short description of assay [9]: NPC library primary testing for decreased DLD-1 cell viability via CellTiter-Glo (AID 1117346;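 active = compounds that lower survival of DLD-1 colon cancer cells in the luminescence readout, no cutoff given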). Particulars: DLD-1 viability, CellTiter-Glo luminescence; at 20 µM (top of the series).
Assay [10] in a line: viability loss in pontine glioma line – cell-based, JHH-DIPG-1, MIPE4.0, CellTiter-Glo, qHTS, dose response (AID 1347062; cut-off not given, nearly all actives have AC50 up to about 27 µM;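 for AC50: cells exposed to compound for two days before readout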). The note with it: JHH-DIPG-1 viability, CellTiter-Glo ATP luminescence.
Assay [11] can be described thus: viability loss in pontine glioma line – cell-based, SU-DIPG-IV, MIPE4.0, CellTiter-Glo, qHTS, dose response (AID 1347063).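 Note: compound exposure lasted 48 hours before the viability readout.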 Particulars: CellTiter-Glo ATP luminescence.
A short description of assay [12]: viability loss in pontine glioma line – cell-based, SU-DIPG-XXV, MIPE5.0, CellTiter-Glo, qHTS, dose response (AID 1347065; cut-off not given, nearly all actives have AC50 up to about 26 µM;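 note: cells exposed to compound for 48 hours before ATP readout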). Particulars: CellTiter-Glo ATP luminescence.
Assay [13] is described as follows: growth inhibition of DIPG cells – cell-based, MIPE4.0 library, CellTiter-Glo luminescence, qHTS (AID 1347066).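 Note: cells exposed to compound for 48 hours before readout.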 Particulars: SU-DIPG-VI viability, CellTiter-Glo ATP luminescence.
Assay [14] is described as follows: JHH-DIPG-1 glioma cell viability, MIPE5.0 library, CellTiter-Glo luminescence, qHTS (AID 1347067; cut-off not given, nearly all actives have AC50 up to about 26 µM;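 note: cells exposed to compound for 48 hours before readout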). The note with it: JHH-DIPG-1 glioma viability, CellTiter-Glo ATP luminescence.
The nature of assay [15]: growth inhibition of DIPG cells – cell-based, MIPE5.0 library, qHTS (AID 1347068; cut-off not given, nearly all actives have IC50 up to about 30 µM;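 for IC50: cells exposed to compound for 48 hours before viability readout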). The note with it: SU-DIPG-XXV viability.
Assay [16] is described as follows: MELAS cybrid and Rieske KO viability enhancers – cell-based, MELAS cybrids, Rieske KO mouse fibroblasts, CellTiter-Glo, primary screen (AID 1508586;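 active = mean z-score across replicates of 1.96 or higher in either the MELAS or the Rieske mutant cell line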;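 note: z relative to plate mean and SD of compound and empty wells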). The note with it: low glucose.
The nature of assay [17]: galactose survival enhancers in mitochondrial complex I cybrids – cell-based, galactose medium, ATP luminescence, primary screen (AID 1645843;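 active = z-score of at least 1.8 in each of two replicates, scored against plate mean and spread of sample wells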;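 note: positive z means more ATP and so rescue of galactose-driven cybrid death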). The note with it: complex I mutant cybrid cells, 72 h, stronger effect = higher value.
The nature of assay [18]: viability loss with induced miR-34 in A549 – imaging, A549 dox-inducible miR-34, nuclei and caspase counts, primary screen (AID 1347080;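 active = compounds whose cell count with miR-34 switched on is under 0.7 times the count with it off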). The note with it: A549 miR-34 inducible, Hoechst nuclei count, 48 h.
Setting [19] is: MELAS cybrid survival, CellTiter-Glo 48 h, stronger effect = higher value.
[20] abbreviates: Rieske KO mouse fibroblast survival, CellTiter-Glo 72 h.
The mark [21] stands for this setting: stronger effect = lower value, cell number ratio, induced over uninduced.
Where [22] appears, read: measured here: relative caspase fold change +Dox/-Dox.
The mark [23] stands for this setting: measured here: total cells with miR-34 induction, stronger effect = lower value.
The mark [24] stands for this setting: measured here: total cells without miR-34 induction.

Turning to `COC(=O)C1=C(C)NC(C)=C(C(=O)OCCN2CCN(C(c3ccccc3)c3ccccc3)CC2)C1c1cccc([N+](=O)[O-])c1` (stereo not drawn), the parasite load remaining in [1] was 20.2% (inactive). Besides, the viability in assay [1] is 100%. Further, the nuclear beta-catenin stimulation in assay [2] (at 10 µM) was 7.1% (inactive); in assay [2] (stimulation, at 2 µM), 1.4%. For the same molecule, the insulin secretion stimulation in [3] was -1.1% (inactive). Further, the viability decrease in [4] was 52.2% (active). The tube area decrease in [5] was 106% (active). In addition, the GLP1 secretion stimulation in [6] is -1.8% (inactive). Further, the inhibition of viability in assay [7] is 78.5% (active). The viability decrease (inhibition) in [8] was 135% (active); in assay [9] it was 96.4% (active). The outcome in [10], in assay [11] and in assay [13] was inactive. Also, the values for the concentration at half-maximal activity (AC50) in assay [12] and in assay [14] were 5.9 µM (active) and 13.2 µM (active), respectively. The half-maximal inhibitory concentration (IC50) in assay [15] is 8.33 µM (active). For the same molecule, the z-score in [16] (setting [19]) was -0.211 (inactive) and -0.214 (inactive) and 0.218 (inactive); in assay [16] (setting [20]) it was 1.09 and 0.891 and 0.572; in assay [17], -1.36 (inactive).
`CC(=O)O[C@@]12CO[C@@H]1C[C@H](O)[C@@]1(C)C(=O)[C@H](O)C3=C(C)[C@@H](OC(=O)[C@H](O)[C@@H](NC(=O)OC(C)(C)C)c4ccccc4)C[C@@](O)([C@@H](OC(=O)c4ccccc4)[C@H]21)C3(C)C`: the parasite load remaining in [1] is 80.3% (inactive). Besides, in assay [1], the viability was found to be 114%. Besides, the nuclear beta-catenin stimulation is 66.2% (active) in [2] (at 10 µM) and 49.3% in [2] (stimulation, at 2 µM). For the same molecule, the insulin secretion stimulation in assay [3] was -0.6% (inactive). In assay [4], the viability decrease is 71.8% (active). For the same molecule, the tube area decrease in [5] is 98.1% (active). The GLP1 secretion stimulation in assay [6] is -0.5% (inactive). Also, the inhibition of viability in [7] is 58.9% (active). Moreover, the viability decrease (inhibition) was 36.5% (active) in [8] and 31.8% (active) in assay [9]. Also, in assay [12], the concentration at half-maximal activity (AC50) was 0.00209 µM (active). Further, the result in [14] and in [15] was inactive. The figures for the fold change in [18] (setting [21]) and in assay [18] (setting [22]) were 0.999 (inactive) and 0.907, respectively. The cell count in assay [18] (setting [23]) and in assay [18] (setting [24]) was 2910 each time. For the same molecule, the values for the z-score in assay [16] (setting [19]), in assay [16] (setting [20]) and in assay [17] were -1.22 (inactive), 0.541 and -0.435 (inactive), respectively.
Take `CN(C)[C@@H](CCOc1cccc2ccccc12)c1ccccc1`: the nuclear beta-catenin stimulation was 0.1% (inactive) in assay [2] (at 10 µM) and -0.4% in [2] (stimulation, at 2 µM). Besides, the insulin secretion stimulation in [3] is 9.9% (inactive). For the same molecule, the viability decrease in [4] was 89.7% (active). For the same molecule, the tube area decrease in [5] is 20.5% (inactive). Moreover, the GLP1 secretion stimulation in [6] is 6% (inactive). In addition, the inhibition of viability in assay [7] was 91.5% (active). Besides, the viability decrease (inhibition) in [8] was 103% (active); in assay [9], 67% (active). The AC50 in [10] is 20.9 µM (active); in assay [11] it was 23.5 µM (active).
As for `COc1cccc(N(C)C(=S)Oc2ccc3c(c2)CCCC3)n1`, the nuclear beta-catenin stimulation was 0.4% (inactive) in [2] (at 10 µM) and 0.4% in [2] (stimulation, at 2 µM). Also, the insulin secretion stimulation in assay [3] was -2.1% (inactive). For the same molecule, the viability decrease in assay [4] is 48.8% (inactive). The tube area decrease in [5] was 17.8% (inactive). Also, in [6], the GLP1 secretion stimulation is -2.3% (inactive). Besides, the inhibition of viability in assay [7] was 13.6% (inactive). In addition, the figures for the viability decrease (inhibition) in assay [8] and in assay [9] were 54.5% (active) and 55.4% (active), respectively. Also, the call in assay [10] and in [11] was inactive. The z-score in assay [16] (setting [19]) is 0.186 (inactive); in [16] (setting [20]), -0.761.
On to `NC(=O)Cc1cccc(C(=O)c2ccccc2)c1N`, for which the nuclear beta-catenin stimulation in [2] (at 10 µM) is 3% (inactive); in assay [2] (stimulation, at 2 µM), 2.6%. For the same molecule, in [3], the insulin secretion stimulation was -0.1% (inactive). Further, the viability decrease in assay [4] was 4.9% (inactive). For the same molecule, the tube area decrease in assay [5] was 12.4% (inactive). Also, in [6], the GLP1 secretion stimulation is -1.1% (inactive). Also, the inhibition of viability in assay [7] is -6.03% (inactive). Besides, the results for the viability decrease (inhibition) in assay [8] and in [9] were -28.7% (inactive) and 6.9% (inactive), respectively. Besides, the outcome in [10], in assay [11] and in [13] was inactive. Besides, the values for the fold change in assay [18] (setting [21]) and in [18] (setting [22]) were 0.902 (inactive) and 0.903, respectively. The cell count in assay [18] (setting [23]) worked out at 7400; in assay [18] (setting [24]), 8200. Besides, the z-score in assay [16] (setting [19]) was -0.418 (inactive); in assay [16] (setting [20]), -0.195.
